# Measured values: PubChem BioAssay (NCI)
# About 79,000 compounds went through this panel and 15% of them were active in at least one assay; those are over-represented in the sample as a whole. Values without a mark were called inactive. Active and inactive are the calls of the source. No stated cut-off is given here; in the data, active means growth inhibition above about 70%; inactive means the rest.
# Columns and labels:
# [1] = NCI Yeast Anticancer Drug Screen. Data for the rad50 strain (AID 155);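 further: 0% = growth of vehicle-only cultures of the same strain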; conditions: S. cerevisiae rad50 strain growth inhibition, hits give high values
# Summary of the method: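 Cells are treated with compound, grown, and their growth is then scored against vehicle-only cultures of the same repair-deficient yeast strain.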
# [2] = NCI Yeast Anticancer Drug Screen. Data for the mec2-1 strain (AID 157); conditions: S. cerevisiae mec2-1 strain, hits give high values
# Summary of the method: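 Compounds were applied to mec2-1 yeast cells. Their growth was then compared with that of vehicle-treated cultures to give growth inhibition.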
# [3] = NCI Yeast Anticancer Drug Screen. Data for the sgs1 mgt1 strain (AID 161);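 further: 0% = growth of cultures given vehicle only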; conditions: S. cerevisiae sgs1 mgt1 strain, hits give high values
# Summary of the method: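 Yeast cells carrying a defined DNA-repair defect were exposed to test compounds. Growth inhibition was measured relative to vehicle-treated controls.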
# [4] = NCI Yeast Anticancer Drug Screen. Data for the cln2 rad14 strain (AID 165);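 further: 0% = growth equal to vehicle treated cultures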; conditions: S. cerevisiae cln2 rad14 strain, hits give high values
# Summary of the method: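 Strain: cln2 rad14 yeast, altered in cell cycle control and DNA damage repair. Read-out: growth inhibition vs vehicle.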
# [5] = NCI Yeast Anticancer Drug Screen. Data for the bub3 strain (AID 167); conditions: S. cerevisiae bub3 mutant strain, hits give high values
# Summary of the method: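 Part of a panel of yeast mutants defective in DNA damage repair or cell cycle regulation. Each strain is grown with compound, and inhibition is calculated relative to solvent-treated cultures.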
# [6] = NCI Yeast Anticancer Drug Screen. Data for the mlh1 rad18 strain (AID 175); conditions: S. cerevisiae mlh1 rad18 strain growth inhibition, hits give high values
# Summary of the method: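 A repair-deficient yeast strain is exposed to test compound, and growth is scored relative to vehicle-treated controls.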
# [7] = at 5.0 µM (retest, dose inferred, filed as 0.5)
# [8] = at 50.0 µM (retest, dose inferred, filed as 5.0)
Structure (SMILES),"growth inhibition [1, 7]","growth inhibition [1, 8]",growth inhibition ([1]; at 50.0 µM),"growth inhibition [2, 7]","growth inhibition [2, 8]",growth inhibition ([2]; at 50.0 µM),"growth inhibition [3, 7]","growth inhibition [3, 8]",growth inhibition ([3]; at 50.0 µM),"growth inhibition [4, 7]","growth inhibition [4, 8]",growth inhibition ([4]; at 50.0 µM),"growth inhibition [5, 7]","growth inhibition [5, 8]",growth inhibition ([5]; at 50.0 µM),"growth inhibition [6, 7]","growth inhibition [6, 8]",growth inhibition ([6]; at 50.0 µM)
OC(c1ccccc1)(c1ccccc1)C1CCCCC1,14%,97% (active),25.5%,7%,97% (active),1.7%,-4%,98% (active),40.1%,-8%,96% (active),-5.35%,-13%,97% (active),5.95%,2%,97% (active),9.9%
CCOC(=O)/C(=C\N1C(=O)/C(=C\C(C)=C\c2ccccc2)SC1=S)C(=O)c1ccccc1,-8%,0%,55%,-10%,22%,58%,-3%,14%,52.5%,-18%,2%,57%,-8%,39%,70.2% (active),-2%,20%,77% (active)
N#C/C(=C/c1ccc([N+](=O)[O-])o1)c1ccccc1,-6%,-7%,75.8% (active),-19%,-7%,-20.1%,-6%,-1%,27.9%,12%,23%,32.8%,-4%,-2%,-13.7%,-21%,21%,5.9%
CCN(CC)C(=S)N/N=C(\C)c1cccc(C)n1,84% (active),100% (active),88.7% (active),82% (active),99% (active),91.7% (active),62%,99% (active),85.3% (active),82% (active),99% (active),89.4% (active),87% (active),99% (active),88.9% (active),81% (active),99% (active),85.8% (active)
Cc1ccc2c(c1)C1(SCC(=O)N1c1ccc(Cl)cc1)C(=O)N2 (configuration not stated),1%,57%,48.6%,6%,36%,16.4%,5%,62%,77.8% (active),-1%,28%,20.8%,4%,74% (active),64.9%,-5%,69%,67.9%
Cc1nnc(NS(=O)(=O)c2ccc(N=Nc3cc(N=Nc4ccc(S(=O)(=O)Nc5nnc(C)s5)cc4)c4c(NC(=O)C(Cl)Cl)cccc4c3OC(=O)C(Cl)Cl)cc2)s1 (tested in a mixture with another compound),90% (active),-11%,51.8%,92% (active),24%,53.6%,89% (active),-9%,69.5%,90% (active),6%,65.8%,91% (active),-3%,58.2%,80% (active),-44%,79.5% (active)
NC(N)=NC(N)=Nc1ccc(-c2ccccc2)cc1,-17%,96% (active),-11.6%,1%,96% (active),14.6%,2%,97% (active),2.45%,-8%,93% (active),7.8%,-1%,97% (active),76.5% (active),4%,96% (active),32.4%
O=S(=O)(CCCCl)SCCCCl,11%,99% (active),99.4% (active),15%,99% (active),99.5% (active),18%,100% (active),99.5% (active),23%,99% (active),99.7% (active),22%,100% (active),99.7% (active),19%,99% (active),99.5% (active)
CC(=O)OCc1ccc2c(c1)C(O)NC(=O)O2 (configuration not stated),8%,45%,36%,2%,13%,21.9%,13%,69%,51.8%,-5%,18%,16.2%,0%,-7%,-23.1%,43%,88% (active),55.6%
